Source: PubChem BioAssay
SW480 rerep = induces DNA re-replication in SW480 colon adenocarcinoma cells | actives 1.8% (n = 340,000) | SW480 DNA re-replication, Hoechst DNA content imaging, 48 h | Potency, µM (highest dose often 46.1 µM), actives largely listed as activators; also: nearly all actives have a fitted effect of over 55% in size
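250 cells/well; 23 nL cpd via pin tool; 48 hr, 37 C, 5% CO2; Hoechst 40 min; imager read of total nuclear intensity, ex 405/em 500-530 nm.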
KB-V1 MDR tox = kills drug-selected multidrug resistant KB-V1 cells; AID 1347076; KB-V1 MDR cells viability, CellTiter-Glo, 72 h; Potency, µM (titrated, usually from 46.1 µM), actives largely listed as cytotoxic; actives 3.4% (n = 400,000); also: nearly all actives have a fitted effect of over 60% in size
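Drug-selected KB-V1 cells, grown in DMEM lacking phenol red with 10% FBS, receive compound titrations; after three days at 37 degrees C, surviving cell ATP is quantified by CellTiter-Glo luminescence and responses normalized and curve-fitted.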
KB-3-1 cytotox = kills parental KB-3-1 adenocarcinoma cells; KB-3-1 viability, CellTiter-Glo ATP luminescence, 72 h; Potency, µM (highest dose often 46.1 µM), usual class: cytotoxic; actives 1.4% (n = 400,000); AID 1347075; also: nearly all actives have a fitted effect of over 60% in size
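72 h, 37 °C compound treatment of KB-3-1 parental cells; CellTiter-Glo added, 10 min, luminescence read. Data corrected against DMSO-only plates and normalized before curve fitting.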
MCF10A rereplic = induces DNA re-replication in MCF 10a normal breast cells; Potency, µM (top dose mostly 46.1 µM), usual class: activators; AID 624296; actives 2.9% (n = 350,000); MCF 10A DNA re-replication, Hoechst nuclear intensity, 48 h; also: nearly all actives have a fitted effect of over 50% in size
IL1B secr inh = blocks inflammasome-driven IL-1 beta release | THP-1 LPS/ATP IL-1B secretion, AlphaLISA, 16 h; hits give low values | actives 4.7% (n = 360,000) | activity change, % at 57.5 µM | AID 743279; in the data active = activity change below about -50%; inconclusive = mostly about -30% to -49%
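Secreted IL-1B measured by AlphaLISA bead assay after 16 h compound exposure of THP-1 cells; compounds (final up to 57.5 uM) added 1 h before LPS (250 ng/mL) and ATP (1.25 mM) stimulation; lower signal means less secretion.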
Of the large screens only hits and unclear results are named; the others gave an inactive call. Compounds with a hit are over-represented: about 9.9% of the library has one in this group of screens. Unless noted, calls follow the shape of the dose curve; as a rule, active = well fitted curve in the direction sought with a large enough effect; inconclusive = small, poorly fitted or top-dose-only effect, or another doubt; inactive = no such curve, though single readings can be large; an effect the other way counts as inactive or inconclusive.

COc1cc(OC)c2c(C)c(CC(=O)NCc3ccccc3OC)c(=O)oc2c1	KB-V1 MDR tox inconclusive (no result: SW480 rerep, MCF10A rereplic, IL1B secr inh)
CCN1C(=O)/C(=C2/Sc3ccccc3N2CC)S/C1=N\c1ncn[nH]1	KB-V1 MDR tox 23µM, MCF10A rereplic inconclusive, IL1B secr inh -55
CSc1ccccc1C(=O)NCCOc1cccc(C)c1	KB-V1 MDR tox inconclusive, IL1B secr inh -91
O=S(=O)(Nc1c(F)cccc1F)c1ccc(Cl)nc1	SW480 rerep 0.92µM
CCCCN(C(=O)c1cc2ccccc2o1)c1c(N)n(CCC)c(=O)[nH]c1=O	none
O=C(c1cccs1)N1CCCc2cc(NS(=O)(=O)c3cc(F)ccc3F)ccc21	none (no result: SW480 rerep, MCF10A rereplic, IL1B secr inh)
O=[N+]([O-])c1cccc(N/N=C/c2ccc(N3CCOCC3)cc2)c1	SW480 rerep inconclusive, KB-V1 MDR tox inconclusive, MCF10A rereplic inconclusive, IL1B secr inh -63
C[C@H](CO)N1C[C@H](C)[C@@H](CN(C)Cc2ccc(Cl)c(Cl)c2)Oc2c(NC(=O)C3CC3)cccc2C1=O	KB-3-1 cytotox inconclusive, IL1B secr inh -83.8
CCN(CC)c1ccc(/C=N/NC(=O)c2c(Cl)cnn2C)c(O)c1	SW480 rerep inconclusive, KB-V1 MDR tox inconclusive, MCF10A rereplic 12µM
CCN(CC)c1ncnc2c1ncn2[C@H]1CN(Cc2ccc(-c3ccccc3)cc2)C[C@@H](CO)O1	KB-3-1 cytotox inconclusive, IL1B secr inh -53.7 (no result: SW480 rerep, MCF10A rereplic)
COc1ccc(-c2cc(C(=O)N(C)Cc3ccccc3F)c3ccccc3n2)cc1OC	KB-V1 MDR tox 16µM, MCF10A rereplic inconclusive, IL1B secr inh inconclusive
c1ccc(NC2=NCCN2CCCC2CCCCC2)cc1	SW480 rerep 0.26µM, IL1B secr inh -61
c1csc(-c2nn3c(Cn4nnc5ccccc54)nnc3s2)c1	KB-V1 MDR tox 14.6µM, KB-3-1 cytotox inconclusive
CCC(OC(=O)CN1C(=O)C(=O)c2ccccc21)C(=O)Nc1ccccc1OC (stereo not drawn)	none
Cn1cc(Br)c(C(=O)NNC(=O)Nc2ccccc2C(F)(F)F)n1	SW480 rerep inconclusive
Cc1ccc(N2C(N)=C(C#N)C(c3ccsc3)C3=C2CC(C)(C)CC3=O)cc1 (stereo not drawn)	KB-3-1 cytotox inconclusive, MCF10A rereplic inconclusive, IL1B secr inh -55.0
COc1ccccc1P(=O)(c1ccccc1)c1ccc([N+](=O)[O-])cc1 (stereo not drawn)	none
O=C1CCCC(=O)N1CCCCCCN1C(=O)CCCC1=O	none (no result: SW480 rerep, MCF10A rereplic)
CCCCN(C)C(=O)Cn1c(SCC(=O)Nc2ccc(C)c(C)c2)nc2ccccc21	none (no result: SW480 rerep, MCF10A rereplic, IL1B secr inh)
COc1cc(F)c(S(=O)(=O)N2CCOc3ccccc32)cc1OC	KB-3-1 cytotox inconclusive
Cc1cc(/C=N/NC(=O)Cn2c3ccccc3c(=O)c3ccccc32)c(C)n1-c1ccc(Cl)cc1	KB-3-1 cytotox inconclusive, MCF10A rereplic 11.6µM
O=C(c1ccccc1)c1c[nH]c(C(=O)NNc2ccccc2)c1	KB-3-1 cytotox inconclusive, MCF10A rereplic inconclusive, IL1B secr inh inconclusive
O=C(NCC(=O)N(c1ccc(F)cc1)C(C(=O)NC1CCCCC1)c1cccnc1)c1ccco1 (stereo not drawn)	none
Cc1ccc(NC(=O)c2ccc(Cl)c(S(=O)(=O)N3CCCCC3)c2)nc1	KB-V1 MDR tox inconclusive, IL1B secr inh inconclusive
CC(=O)Oc1ccc(C23c4ccccc4C2(OC(C)=O)c2cc(OC(C)=O)ccc23)cc1 (stereo not drawn)	SW480 rerep 18µM, KB-V1 MDR tox inconclusive, KB-3-1 cytotox inconclusive, MCF10A rereplic 5.2µM, IL1B secr inh -93
c1ccc(-c2cc3c(N4CCOCC4)ncnc3s2)cc1	SW480 rerep inconclusive, KB-V1 MDR tox inconclusive, MCF10A rereplic 13µM, IL1B secr inh -61.8
Cc1cc(C)n(C(C[N+](=O)[O-])c2ccc(Cl)cc2)n1 (stereo not drawn)	SW480 rerep inconclusive, KB-V1 MDR tox inconclusive, KB-3-1 cytotox inconclusive, MCF10A rereplic 15µM, IL1B secr inh inconclusive
O=C(OCN1C(=O)c2ccccc2C1=O)c1cc(S(=O)(=O)N2CCOCC2)ccc1F	IL1B secr inh -57
O=C(Nc1nccs1)c1cccc(N2C(=O)c3cccc4c([N+](=O)[O-])ccc(c34)C2=O)c1	SW480 rerep 7.31µM, KB-V1 MDR tox inconclusive, KB-3-1 cytotox inconclusive, MCF10A rereplic 3.66µM, IL1B secr inh -106.3
CC(C)OC(=O)/C(C#N)=C/c1ccc(-c2ccc(SC(F)F)cc2)o1	none
COc1ccc(/C=N/NC(=O)c2cccc(COCC(F)(F)C(F)F)c2)cc1	KB-V1 MDR tox 23µM
CC(C)(C)NC(=O)c1cccc(NC(=O)c2ccco2)c1	KB-V1 MDR tox inconclusive
CCn1c(SCC(=O)N2CCCc3ccccc32)nc2c1c(=O)n(C)c(=O)n2C	KB-V1 MDR tox 2.9µM, KB-3-1 cytotox inconclusive
COc1ccc(C2/C(=C(/O)c3ccc(C)cc3)C(=O)C(=O)N2CCCN2CCOCC2)cc1 (stereo not drawn)	none
Cc1cc(NS(=O)(=O)c2ccc(Nc3nc(-c4ccc(O)cc4)cs3)cc2)no1	none
O=C(NCCC1=CCCCC1)C(=O)NCC(c1ccco1)N1CCN(c2ccccc2)CC1 (stereo not drawn)	SW480 rerep inconclusive, KB-V1 MDR tox inconclusive, MCF10A rereplic inconclusive
COc1ccc(OC)c(NC(=O)Cn2cc(C(=O)c3ccco3)c3ccccc32)c1	KB-V1 MDR tox 23µM
CN1CCN(C2=C(Cl)C(=O)N(CCc3ccccc3)C2=O)CC1	IL1B secr inh inconclusive
O=C(NCc1cccs1)C1C(=O)Nc2ccccc2C(=O)N1Cc1ccccc1 (stereo not drawn)	none (no result: SW480 rerep, MCF10A rereplic)
CN(CC(=O)Nc1ccc(Cl)cc1)C(=O)CCc1nc2sc3c(c2c(=O)[nH]1)CCCC3	SW480 rerep inconclusive, MCF10A rereplic 18µM
COc1ccc(-c2noc(-c3ccc(N4CCN(c5ccccc5OC)CC4)c([N+](=O)[O-])c3)n2)cc1	KB-V1 MDR tox inconclusive (no result: SW480 rerep, MCF10A rereplic, IL1B secr inh)
Cc1ccc2nc3sc(C(=O)NCc4ccco4)c(N)c3cc2c1	MCF10A rereplic inconclusive
COCCn1c(SCC(=O)Nc2ccccc2OC)nc2ccccc2c1=O	none
COc1ccc(C)cc1NS(=O)(=O)c1ccc2c(c1)N(C)CCO2	none
CC1C(=O)N(Cc2cn(CC3CCCCC3)nn2)CCS(=O)(=O)N1Cc1ccc(-c2ccc(Cl)cc2)cc1 (stereo not drawn)	KB-V1 MDR tox 18µM, KB-3-1 cytotox inconclusive (no result: SW480 rerep, MCF10A rereplic)
Cc1ccc(NC(=O)/C=C/c2ccco2)nc1	SW480 rerep inconclusive, KB-V1 MDR tox 0.1µM, KB-3-1 cytotox 0.16µM, MCF10A rereplic inconclusive
COc1ccc(CCNc2c3ccccc3nc3ccccc23)cc1OC	SW480 rerep 0.92µM, KB-V1 MDR tox inconclusive, KB-3-1 cytotox inconclusive, MCF10A rereplic 6.5µM, IL1B secr inh -94
Cc1cccc(NC(NC(=O)Cc2ccccc2)C(Cl)(Cl)Cl)c1 (stereo not drawn)	KB-V1 MDR tox inconclusive, KB-3-1 cytotox inconclusive
Cc1ccc(CNC(=O)CCS(=O)(=O)c2cc3c4c(c2)CCN4C(=O)CC3)cc1	none (no result: SW480 rerep, MCF10A rereplic, IL1B secr inh)
COc1ccc(-n2c(-c3ccc(Cl)cc3)cc3c2CC(C)(C)CC3=O)c(OC)c1	none (no result: SW480 rerep, MCF10A rereplic, IL1B secr inh)
O=C(O)c1cccc(CN2C(=O)S/C(=C/c3ccccc3[N+](=O)[O-])C2=O)c1	SW480 rerep inconclusive, MCF10A rereplic inconclusive, IL1B secr inh -82
Fc1ccc2c(c1)Sc1ccc(Cl)cc1CC2N1CCN(CCC2OCCO2)CC1 (stereo not drawn)	SW480 rerep inconclusive, KB-3-1 cytotox inconclusive, MCF10A rereplic inconclusive, IL1B secr inh -75
Cc1ccc(NC(=O)c2cc(S(=O)(=O)N3CCCC(C)C3)cn2C)c(Br)c1 (stereo not drawn)	none (no result: SW480 rerep, MCF10A rereplic, IL1B secr inh)
